Measurements taken from PubChem BioAssay (EPA / NIEHS).
“And” between values parts separate entries of the source, which are not always exact repeats. Equal entries are not always repeated. Results filed as inconclusive are left out. A structure can be active in one record and inactive in another. The source made the active and inactive calls. The calls were made as follows, unless noted: active = hit-call score of the fitted dose curve at least 0.9, where 1 is the maximum; inconclusive = response in the unintended direction; inactive = score below 0.9.

Columns and labels:
[1] = tested on: frog Estrogen Receptor (ER2), gene 100174814; assay: ATG_frER2_XSP2: Attagene TRANS-FACTORIAL Multi-Species (XSP2) HepG2 Assay for frog Estrogen Receptor (ER2) (AID 2283828)
How it was run: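 Read-out: reporter transcript levels by RT-PCR with 6-FAM primer extension, HpaI digestion and capillary electrophoresis, scored as induction over DMSO control. Transfected HepG2 carrying Xenopus ER2–GAL4 chimera; compounds incubated 24 h.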

[2] = target: Peroxisome proliferator-activated receptor gamma (Homo sapiens) (UniProt P37231); assay: ATG_hPPARg_XSP2: Attagene TRANS-FACTORIAL Multi-Species (XSP2) HepG2 Assay for human Peroxisome Proliferator-activated Receptor gamma (PPARg) (AID 2283829);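 also: actives raise reporter mRNA above DMSO so AC50 reflects PPARg activation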
Sequence of Peroxisome proliferator-activated receptor gamma (Homo sapiens) (P37231 whole entry, looked up, the tested form may be a part): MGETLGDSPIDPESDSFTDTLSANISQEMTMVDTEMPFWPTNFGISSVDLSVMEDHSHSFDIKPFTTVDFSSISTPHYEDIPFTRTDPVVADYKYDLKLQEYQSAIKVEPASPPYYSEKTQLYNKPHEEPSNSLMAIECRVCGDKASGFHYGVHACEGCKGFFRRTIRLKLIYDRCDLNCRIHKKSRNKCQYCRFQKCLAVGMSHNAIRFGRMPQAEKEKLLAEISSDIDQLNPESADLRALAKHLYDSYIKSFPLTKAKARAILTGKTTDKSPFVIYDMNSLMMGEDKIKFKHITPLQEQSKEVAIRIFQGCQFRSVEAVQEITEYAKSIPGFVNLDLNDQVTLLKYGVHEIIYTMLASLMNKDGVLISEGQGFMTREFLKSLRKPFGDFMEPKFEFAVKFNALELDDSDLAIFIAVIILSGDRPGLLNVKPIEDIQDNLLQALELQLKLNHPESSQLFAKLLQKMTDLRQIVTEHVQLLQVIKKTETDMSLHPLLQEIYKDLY
How it was run: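 Multiplexed transactivation in transfected HepG2 liver cells. Gal4-chimeric receptor activity reported as induced reporter transcript after 24 h.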

[3] = target: mouse Peroxisome Proliferator-activated Receptor gamma (PPARg), Pparg (gene 19016) (UniProt P37238); assay: ATG_mPPARg_XSP2: Attagene TRANS-FACTORIAL Multi-Species (XSP2) HepG2 Assay for mouse Peroxisome Proliferator-activated Receptor gamma (PPARg) (AID 2283830);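 also: hits are gains in reporter mRNA above DMSO so AC50 marks activation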
Sequence of mouse Peroxisome Proliferator-activated Receptor gamma (PPARg), Pparg (gene 19016) (P37238 whole entry, looked up, the tested form may be a part): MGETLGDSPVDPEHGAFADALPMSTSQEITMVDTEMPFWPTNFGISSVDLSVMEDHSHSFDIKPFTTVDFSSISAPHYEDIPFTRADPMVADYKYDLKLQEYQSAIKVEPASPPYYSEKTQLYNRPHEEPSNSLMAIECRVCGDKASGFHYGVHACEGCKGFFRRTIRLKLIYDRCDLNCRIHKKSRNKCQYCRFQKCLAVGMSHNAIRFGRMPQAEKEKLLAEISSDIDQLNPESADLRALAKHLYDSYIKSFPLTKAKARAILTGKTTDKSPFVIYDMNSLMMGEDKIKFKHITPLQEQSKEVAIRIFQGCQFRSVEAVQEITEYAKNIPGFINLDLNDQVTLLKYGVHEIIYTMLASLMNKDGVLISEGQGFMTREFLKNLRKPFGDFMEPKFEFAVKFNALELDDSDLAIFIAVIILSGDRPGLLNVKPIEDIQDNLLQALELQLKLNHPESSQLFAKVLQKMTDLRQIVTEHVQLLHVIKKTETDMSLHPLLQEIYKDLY
How it was run: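 Multiplexed TRANS reporter readout: after 24 h chemical exposure of transfected HepG2 cells (with 3 nM 6-alpha-fluorotestosterone, 1.5 nM norgestrel present), RNA reverse-transcribed, amplified, 6-FAM-labelled and resolved by capillary electrophoresis; mouse PPARg-Gal4 induction scored against DMSO.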

[4] = target: Nuclear receptor subfamily 1 group I member 2 (Mus musculus) (UniProt O54915); assay: ATG_mPXR_XSP2: Attagene TRANS-FACTORIAL Multi-Species (XSP1) HepG2 Assay for mouse Pregnane X Receptor (PXR) (AID 2283831)
Sequence of Nuclear receptor subfamily 1 group I member 2 (Mus musculus) (O54915 whole entry, looked up, the tested form may be a part): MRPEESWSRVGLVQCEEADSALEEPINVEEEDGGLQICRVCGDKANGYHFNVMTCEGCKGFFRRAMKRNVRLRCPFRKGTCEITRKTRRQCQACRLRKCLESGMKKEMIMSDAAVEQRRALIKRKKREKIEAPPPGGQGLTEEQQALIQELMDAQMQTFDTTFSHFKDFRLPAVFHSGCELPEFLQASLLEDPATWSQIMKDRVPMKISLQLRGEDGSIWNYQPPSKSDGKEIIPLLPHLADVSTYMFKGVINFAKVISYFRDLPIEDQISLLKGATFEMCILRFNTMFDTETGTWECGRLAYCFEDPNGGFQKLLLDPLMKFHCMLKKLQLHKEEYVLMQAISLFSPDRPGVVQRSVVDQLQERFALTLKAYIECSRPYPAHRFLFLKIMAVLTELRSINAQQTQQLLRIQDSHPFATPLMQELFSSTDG
How it was run: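 Human liver HepG2 cells expressing exogenous receptor-GAL4 chimeras were exposed to test chemicals for 24 h. Induction of reporter mRNA was scored as gain of fluorescence signal over DMSO controls.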

[5] = target: zebrafish Thyroid Hormone Receptor alpha (TRa), thraa (gene 30670) (UniProt Q98867); assay: ATG_zfTRa_XSP2: Attagene TRANS-FACTORIAL Multi-Species (XSP1) HepG2 Assay for zebrafish Thyroid Hormone Receptor alpha (TRa) (AID 2283832);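 also: actives raise zebrafish TRa-Gal4 reporter transcript above DMSO baseline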
Sequence of zebrafish Thyroid Hormone Receptor alpha (TRa), thraa (gene 30670) (Q98867 whole entry, looked up, the tested form may be a part): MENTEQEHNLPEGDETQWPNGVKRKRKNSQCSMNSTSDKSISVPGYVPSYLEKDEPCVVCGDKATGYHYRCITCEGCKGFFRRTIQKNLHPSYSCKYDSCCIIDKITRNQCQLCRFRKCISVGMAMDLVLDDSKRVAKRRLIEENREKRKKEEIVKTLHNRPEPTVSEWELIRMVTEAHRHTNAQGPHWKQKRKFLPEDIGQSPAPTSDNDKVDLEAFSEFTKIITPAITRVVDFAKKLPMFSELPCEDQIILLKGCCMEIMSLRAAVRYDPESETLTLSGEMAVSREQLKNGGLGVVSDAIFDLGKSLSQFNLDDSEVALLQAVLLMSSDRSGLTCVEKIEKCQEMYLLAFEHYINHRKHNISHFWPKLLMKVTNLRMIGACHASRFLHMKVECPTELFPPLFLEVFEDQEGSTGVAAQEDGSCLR
How it was run: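 HepG2, transient MRTU transfection, exogenous NR-Gal4 chimeras; 24 h dosing; mRNA readout via RT-PCR/CE fluorescence; positive direction vs DMSO.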

[6] = tested on: zebrafish Peroxisome Proliferator-activated Receptor gamma (PPARg), gene 557037; assay: ATG_zfPPARg_XSP2: Attagene TRANS-FACTORIAL Multi-Species (XSP2) HepG2 Assay for zebrafish Peroxisome Proliferator-activated Receptor gamma (PPARg) (AID 2283833);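 also: reporter mRNA from a zebrafish PPARg GAL4 chimera measured by RT-PCR and capillary electrophoresis; actives increase reporter signal over DMSO so AC50 reflects activation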
How it was run: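 Cell-based transactivation of a chimeric zebrafish PPARg-GAL4 receptor was assessed in transiently transfected HepG2 cells after 24 h of treatment. Reporter mRNA induction, detected fluorescently after RT-PCR, was analysed in the positive direction against DMSO.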

[7] = tested on: turtle Thyroid Hormone Receptor, alpha (TRa), gene 101949057; assay: ATG_trTRa_XSP2: Attagene TRANS-FACTORIAL Multi-Species (XSP1) HepG2 Assay for turtle Thyroid Hormone Receptor, alpha (TRa) (AID 2283834);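 also: hits raise reporter mRNA over the DMSO baseline so AC50 marks activators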
How it was run: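 Gain-of-signal reporter transcription measured in transiently transfected HepG2 at 24 h post-dose. Fluorescent RT-PCR products were resolved by capillary electrophoresis and compared with DMSO vehicle.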

[8] = ATG_M_61_XSP2: Attagene TRANS-FACTORIAL Multi-Species (XSP2) HepG2 Assay for M61 Transcription Factor (Internal Marker) (AID 2283835; active = hit-call score of the fitted dose curve at least 0.9, where 1 is the maximum; inactive = score below 0.9;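 also: active means a rise in signal above the DMSO baseline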)
How it was run: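 Internal background marker, read as RT-PCR/capillary-electrophoresis reporter mRNA 24 h post-dose in transiently transfected HepG2 cells. Androgen receptor stimulated with 3 nM 6-alpha-fluorotestosterone plus 1.5 nM norgestrel; gain of signal versus DMSO analysed.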

[9] = tested on: zebrafish Androgen Receptor (AR), gene 100005148; assay: ATG_zfAR_XSP2: Attagene TRANS-FACTORIAL Multi-Species (XSP2) HepG2 Assay for zebrafish Androgen Receptor (AR) (AID 2283825);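 also: hits raise reporter mRNA above DMSO so AC50 reflects agonist-type gain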
How it was run: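 After 24 h compound exposure in medium with 3 nM 6-alpha-fluorotestosterone plus 1.5 nM norgestrel, HepG2 cells carrying zebrafish AR–GAL4 reporter constructs were assessed for reporter mRNA gain by RT-PCR and capillary electrophoresis.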

[10] = tested on: frog Androgen Receptor (AR), gene 399456; assay: ATG_frAR_XSP2: Attagene TRANS-FACTORIAL Multi-Species (XSP2) HepG2 Assay for frog Androgen Receptor (AR) (AID 2283824);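 also: reporter mRNA from GAL4-UAS units driven by Xenopus AR-Gal4 chimera; actives raise reporter signal above DMSO so AC50 reflects agonist-like induction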
Experimental: ATG_XSP2_multi-species_TRANS is a cell-based, multiplexed assay created by modifying the existing Attagene TRANS-FACTORIAL system to include a panel of nuclear receptors from some or all the following species: human (Homo sapiens), mouse (Mus musculus), frog (Xenopus laevis), zebrafish (Danio rerio), chicken (Gallus gallus), and turtle (Chrysemys picta). The ECOTOX-FACTORIAL format uses HepG2, a human liver cell line, with measurements taken at 24 hours after chemical dosing in a 24-well plate. Xsp2 included 3 nM 6-alpha-fluorotestosterone and 1.5 nM norgestrel to stimulate the androgen receptor.ATG_frAR_XSP2 is one of 29 assay components measured or calculated from the ATG_XSP2_multi-species_TRANS assay. It is designed to make measurements of mRNA induction, a form of inducible reporter, as detected with fluorescence intensity signals by Reverse transcription polymerase chain reaction (RT-PCR) and Capillary electrophoresis technology.The assay endpoint ATG_frAR_XSP2 was analyzed in the positive analysis fitting direction relative to DMSO as the negative control and baseline of activity. […] Furthermore, this assay endpoint can be referred to as a primary readout, because this assay has produced multiple assay endpoints where this one serves a reporter gene function. […]

Measured: AC50

BrCc1cccc(Oc2ccccc2)c1
active: [1] 15.7 µM and 10.2 µM | [2] 58.6 µM and 35.6 µM | [3] 66.6 µM and 39 µM | [4] 27.7 µM
inactive: [4] | [5] | [6] | [7] | [8]

Clc1ccc(C(c2ccccc2Cl)C(Cl)Cl)cc1 (configuration not stated)
inactive: [2] | [3] | [5] | [6] | [8]
active: [1] 1.34 µM and 1.64 µM | [4] 5.19 µM and 5.09 µM

CCCCC(CC)COC(=O)c1ccc(O)cc1 (configuration not stated)
inactive: [9] | [5]
active: [4] 56.4 µM | [6] 60 µM

Oc1ccc2cc(SSc3ccc4cc(O)ccc4c3)ccc2c1
inactive: [5] | [6] | [7] | [8]
active: [10] 26.3 µM | [1] 925 nM and 696 nM | [2] 4.81 µM and 4.29 µM | [3] 7.19 µM and 5.11 µM | [4] 36.2 µM and 20.8 µM | [5] 156 µM | [7] 26.8 µM

O=c1c(O)c(-c2ccc(O)cc2)oc2cc(O)cc(O)c12
active: [10] 2.89 µM and 1.82 µM | [1] 1.75 µM and 945 nM | [2] 12.5 µM and 7.02 µM | [3] 12 µM
inactive: [4] | [5] | [6] | [7] | [8]

Cc1cc(=O)oc2cc(N(C)C)ccc12
inactive: [5] | [6] | [7] | [8]
active: [1] 48.9 µM | [2] 24.8 µM and 17 µM | [3] 33.5 µM and 27.8 µM | [4] 4.03 µM and 6.44 µM

OCc1cccc(Oc2ccccc2)c1
inactive: [4] | [5] | [6] | [7] | [8]
active: [1] 27.5 µM and 9.21 µM | [2] 60.3 µM and 36.7 µM | [3] 40.6 µM and 34.9 µM | [4] 57.4 µM
